Measurements published in PubChem BioAssay (EPA / NIEHS).
Records with an inconclusive call do not appear. The source made the active and inactive calls. Rule for the calls, unless noted: active = hit-call score of the fitted dose curve at least 0.9, where 1 is the maximum; inactive = score below 0.9.

Columns and labels:
[1] = ATG_PBREM_CIS: Attagene CIS-FACTORIAL HepG2 Assay for human Phenobarbital-responsive Enhancer Module (PBREM) (AID 2282955); conditions: HepG2 PBREM cis-reporter, Attagene multiplexed transcription; actives raise or lower the signal
Procedure, shortened: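 Multiplexed cis-reporter readout in human hepatoma HepG2 cells; PBREM-regulated transcript quantified after 24 h exposure by fluorescent RT-PCR fragment analysis. Signal changes up or down fitted relative to DMSO.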

[2] = ATG_PXRE_CIS: Attagene CIS-FACTORIAL HepG2 Assay for human Pregnane X Receptor Element (PXRE) (AID 2282957); conditions: HepG2 Attagene CIS-FACTORIAL PXRE reporter, mRNA; actives raise or lower the signal
Procedure, shortened: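 Transfect HepG2 with MRTUs (cis promoter elements); dose chemical, incubate 24 h; isolate RNA, RT with oligo(dT), PCR, 6-FAM label, HpaI cut, CE. Gain/loss fit vs DMSO.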

[3] = ATG_PPRE_CIS: Attagene CIS-FACTORIAL HepG2 Assay for human Peroxisome Proliferator-activated Response Element (PPRE) (AID 2282958); conditions: HepG2 PPRE cis-element reporter, Attagene transcription factor profiling; actives raise or lower the signal
Procedure, shortened: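 DMSO served as negative control and baseline for bidirectional curve fitting. Signal came from PPRE-regulated reporter mRNA in HepG2 cells, measured 24 h post-dosing by RT-PCR, 6-FAM primer extension and capillary electrophoresis.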

[4] = ATG_RORE_CIS: Attagene CIS-FACTORIAL HepG2 Assay for human RAR-related Orphan Receptor Element (RORE) (AID 2282959); conditions: HepG2 Attagene cis-factorial RORE reporter, mRNA; actives raise or lower the signal
Procedure, shortened: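 Transfect HepG2 with MRTUs; treat 24 h; extract RNA; RT with oligo(dT); PCR with reporter-specific primers; 6-FAM primer extension; HpaI digest 2 h at 37 C; capillary electrophoresis. Fit vs DMSO, bidirectional.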

[5] = ATG_Sox_CIS: Attagene CIS-FACTORIAL HepG2 Assay for human SRY-box transcription factor (SOX) (AID 2282960); conditions: HepG2 Attagene cis-factorial SOX reporter, mRNA; actives raise or lower the signal
Procedure, shortened: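 Fluorescence-labelled cDNA fragments from reporter transcripts, sized by CE, give the signal. Cells: HepG2, transiently transfected with cis-regulated reporter units. Exposure 24 h; DMSO negative control; bidirectional curve fitting.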

[6] = molecular target: Transcription factor Sp1 (Homo sapiens) (UniProt P08047); experiment: ATG_Sp1_CIS: Attagene CIS-FACTORIAL HepG2 Assay for human Specificity Protein 1 (Sp1) (AID 2282961); conditions: HepG2 Sp1 cis-reporter transcription, actives raise or lower the signal
Chain of Transcription factor Sp1 (Homo sapiens) (P08047 whole entry, looked up): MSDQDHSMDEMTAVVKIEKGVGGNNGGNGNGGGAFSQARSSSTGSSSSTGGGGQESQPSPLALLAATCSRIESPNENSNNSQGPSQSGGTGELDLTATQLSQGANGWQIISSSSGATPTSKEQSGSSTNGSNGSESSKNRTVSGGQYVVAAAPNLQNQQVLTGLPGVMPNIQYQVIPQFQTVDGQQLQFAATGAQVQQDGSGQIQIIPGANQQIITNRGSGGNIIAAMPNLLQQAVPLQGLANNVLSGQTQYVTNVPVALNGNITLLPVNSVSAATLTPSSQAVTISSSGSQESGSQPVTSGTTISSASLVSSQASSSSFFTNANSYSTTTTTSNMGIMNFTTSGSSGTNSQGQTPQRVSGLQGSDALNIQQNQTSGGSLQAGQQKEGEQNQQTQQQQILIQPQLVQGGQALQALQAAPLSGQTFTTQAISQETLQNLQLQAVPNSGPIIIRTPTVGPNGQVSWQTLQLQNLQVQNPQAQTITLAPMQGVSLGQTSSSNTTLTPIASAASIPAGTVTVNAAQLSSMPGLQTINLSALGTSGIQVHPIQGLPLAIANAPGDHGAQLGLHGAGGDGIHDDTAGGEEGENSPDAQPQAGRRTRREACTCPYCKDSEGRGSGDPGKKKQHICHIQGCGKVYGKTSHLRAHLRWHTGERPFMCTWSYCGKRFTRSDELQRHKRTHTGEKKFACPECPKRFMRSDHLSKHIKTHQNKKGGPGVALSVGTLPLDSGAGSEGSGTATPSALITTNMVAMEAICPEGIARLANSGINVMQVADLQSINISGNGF
Procedure, shortened: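 Chemicals are dosed onto HepG2 cells transfected with multiple cis-promoter reporter constructs, and after 24 h reporter RNA is reverse-transcribed, PCR-amplified and resolved by capillary electrophoresis for fluorescence quantitation; activity is scored up or down against DMSO.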

[7] = ATG_SREBP_CIS: Attagene CIS-FACTORIAL HepG2 Assay for human Sterol Regulatory Element Binding (SREBP) (AID 2282962); conditions: HepG2 Attagene cis-factorial SREBP reporter, mRNA; actives raise or lower the signal
Procedure, shortened: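 Transfected HepG2 (cis-regulated reporter library, endogenous TFs) → compound 24 h → total RNA → oligo(dT) RT → reporter-specific PCR → FAM primer extension, HpaI cut → CE fluorescence. Fit bidirectional vs DMSO.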

[8] = molecular target: Signal transducer and activator of transcription 3 (Homo sapiens) (UniProt P40763); experiment: ATG_STAT3_CIS: Attagene CIS-FACTORIAL HepG2 Assay for human Signal Transducer and Activator of Transcription 3 (STAT3) (AID 2282963); conditions: HepG2, Attagene cis-factorial STAT3 reporter transcription; actives raise or lower the signal
Chain of Signal transducer and activator of transcription 3 (Homo sapiens) (P40763 whole entry, looked up): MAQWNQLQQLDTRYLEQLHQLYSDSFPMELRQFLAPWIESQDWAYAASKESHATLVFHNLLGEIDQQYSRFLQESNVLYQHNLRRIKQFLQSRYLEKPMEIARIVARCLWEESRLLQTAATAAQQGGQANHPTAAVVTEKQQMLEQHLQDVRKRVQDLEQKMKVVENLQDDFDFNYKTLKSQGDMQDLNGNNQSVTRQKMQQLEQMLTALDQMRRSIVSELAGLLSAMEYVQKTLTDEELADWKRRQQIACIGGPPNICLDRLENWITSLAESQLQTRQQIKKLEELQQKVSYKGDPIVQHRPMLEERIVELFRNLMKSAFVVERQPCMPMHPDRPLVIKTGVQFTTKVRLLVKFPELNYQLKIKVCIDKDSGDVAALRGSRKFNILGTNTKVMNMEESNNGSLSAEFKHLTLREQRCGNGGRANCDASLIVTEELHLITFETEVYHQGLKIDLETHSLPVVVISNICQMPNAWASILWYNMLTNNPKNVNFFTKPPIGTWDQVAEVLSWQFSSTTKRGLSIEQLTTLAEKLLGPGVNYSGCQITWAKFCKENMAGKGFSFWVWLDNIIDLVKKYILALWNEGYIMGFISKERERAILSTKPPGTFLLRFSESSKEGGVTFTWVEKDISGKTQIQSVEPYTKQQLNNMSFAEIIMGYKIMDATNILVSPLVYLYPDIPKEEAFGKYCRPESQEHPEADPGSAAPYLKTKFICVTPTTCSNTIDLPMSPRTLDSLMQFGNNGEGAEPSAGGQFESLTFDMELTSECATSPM
Procedure, shortened: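 HepG2 cells transiently transfected with multiple cis-element-driven reporter units report endogenous transcription factor activity. After 24 h compound exposure, reporter mRNA is measured by RT-PCR, 6-FAM labelling, HpaI digestion and capillary electrophoresis. Fitted bidirectionally versus DMSO.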

[9] = ATG_TA_CIS: Attagene CIS-FACTORIAL HepG2 Assay for human TA Basal Promoter (AID 2282964); conditions: HepG2 Attagene CIS-factorial TA basal promoter reporter; actives raise or lower the signal
Procedure, shortened: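 Transient MRTU transfection of HepG2 preceded 24 h compound exposure. Reporter mRNA levels were then read by RT-PCR with capillary electrophoresis, and this background-control endpoint was fitted bidirectionally to DMSO.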

[10] = ATG_TCF_b_cat_CIS: Attagene CIS-FACTORIAL HepG2 Assay for human T-Cell-Factor with beta-catenin (TCF/b-cat) (AID 2282965); conditions: HepG2 TCF/beta-catenin cis-reporter transcription, actives raise or lower the signal
Procedure, shortened: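 HepG2 cells transiently transfected with cis-promoter-driven multiplexed reporter units; reporter mRNA measured 24 h after dosing by RT-PCR, FAM labelling, HpaI digestion and capillary electrophoresis. Bidirectional fitting relative to DMSO baseline.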

[11] = ATG_TAL_CIS: Attagene CIS-FACTORIAL HepG2 Assay for human TAL Basal Promoter (AID 2282966); conditions: HepG2 Attagene cis-factorial TAL promoter reporter; actives raise or lower the signal;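 note: background control endpoint measuring basal TAL promoter reporter mRNA not a specific factor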
Procedure, shortened: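 Fluorescence of labelled reporter cDNA fragments, resolved by capillary electrophoresis, gave the readout. Human HepG2 liver cells carried transiently transfected cis-element reporter units and were treated for 24 hours; activity was fitted bidirectionally against DMSO.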

[12] = ATG_TGFb_CIS: Attagene CIS-FACTORIAL HepG2 Assay for human Transforming Growth Factor (TGF) (AID 2282967); conditions: HepG2 Attagene CIS TGFb reporter, mRNA transcription; actives raise or lower the signal
Procedure, shortened: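 After a 24-hour incubation with compound, transfected HepG2 cells were lysed for RNA; reporter cDNA was amplified, fluorescently end-labeled and separated by CE. DMSO served as baseline for bidirectional fits.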

[13] = ATG_VDRE_CIS: Attagene CIS-FACTORIAL HepG2 Assay for human Vitamin D Receptor Element (VDRE) (AID 2282968); conditions: HepG2 VDRE cis-reporter transcription, actives raise or lower the signal
Procedure, shortened: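 Transiently transfected HepG2 cells carrying cis-regulated reporter transcription units were exposed for 24 h. Reporter mRNA was measured by RT-PCR with fluorescent labelling and capillary electrophoresis, and fitted in both directions against DMSO.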

[14] = molecular target: Nuclear receptor subfamily 1 group I member 3 (Homo sapiens) (UniProt Q14994); experiment: ATG_CAR_TRANS: Attagene TRANS-FACTORIAL HepG2 Assay for human Constitutive Androstane Receptor (CAR) (AID 2282969; active = hit-call score of the fitted dose curve at least 0.9, where 1 is the maximum;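 note: activators raise reporter mRNA above DMSO so AC50 marks induction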); conditions: HepG2 Attagene TRANS-FACTORIAL CAR reporter
Chain of Nuclear receptor subfamily 1 group I member 3 (Homo sapiens) (Q14994 whole entry, looked up, the tested form may be a part): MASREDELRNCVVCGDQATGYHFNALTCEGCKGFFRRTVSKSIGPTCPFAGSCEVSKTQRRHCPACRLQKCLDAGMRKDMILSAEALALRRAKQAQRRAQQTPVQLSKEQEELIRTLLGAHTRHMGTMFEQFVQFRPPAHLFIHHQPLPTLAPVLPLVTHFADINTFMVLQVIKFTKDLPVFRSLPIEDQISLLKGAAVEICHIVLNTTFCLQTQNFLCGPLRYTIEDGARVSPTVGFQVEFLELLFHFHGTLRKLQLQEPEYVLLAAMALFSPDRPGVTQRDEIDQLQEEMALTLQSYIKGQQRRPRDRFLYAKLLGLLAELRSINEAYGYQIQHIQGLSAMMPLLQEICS
Procedure, shortened: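 HepG2 cells transiently transfected with GAL4-UAS reporter units; TRANS format reads activity of exogenous chimeric NR-Gal4 protein. After 24 h dosing, reporter mRNA quantified by RT-PCR, 6-FAM labelling and capillary electrophoresis; gain of signal fitted against DMSO.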

[15] = molecular target: Estrogen receptor (Homo sapiens) (UniProt P03372); experiment: ATG_ERa_TRANS: Attagene TRANS-FACTORIAL HepG2 Assay for human Estrogen Receptor alpha (ERa) (AID 2282970; active = hit-call score of the fitted dose curve at least 0.9, where 1 is the maximum); conditions: HepG2 Attagene TRANS ERa GAL4 reporter, mRNA
Chain of Estrogen receptor (Homo sapiens) (P03372 whole entry, looked up, the tested form may be a part): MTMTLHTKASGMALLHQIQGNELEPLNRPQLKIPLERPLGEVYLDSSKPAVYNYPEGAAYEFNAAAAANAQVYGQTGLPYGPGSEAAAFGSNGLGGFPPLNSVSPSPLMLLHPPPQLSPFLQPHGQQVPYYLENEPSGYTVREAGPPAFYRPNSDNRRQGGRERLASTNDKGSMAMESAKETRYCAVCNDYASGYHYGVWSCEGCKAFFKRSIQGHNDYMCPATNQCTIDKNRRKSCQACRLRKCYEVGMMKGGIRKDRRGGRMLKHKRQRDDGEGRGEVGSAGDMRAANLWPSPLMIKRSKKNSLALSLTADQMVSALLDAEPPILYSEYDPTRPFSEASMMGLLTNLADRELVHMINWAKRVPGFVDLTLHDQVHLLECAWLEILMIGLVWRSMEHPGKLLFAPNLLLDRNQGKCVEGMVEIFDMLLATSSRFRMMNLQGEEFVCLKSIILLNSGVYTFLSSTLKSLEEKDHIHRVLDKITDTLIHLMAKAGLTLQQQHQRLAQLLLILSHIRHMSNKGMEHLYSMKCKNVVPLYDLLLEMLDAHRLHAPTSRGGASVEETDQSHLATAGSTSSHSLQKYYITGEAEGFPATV
Procedure, shortened: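 Human liver HepG2, transient transfection of multiple GAL4-UAS reporter units; TRANS format (exogenous NR-Gal4 chimera). 24 h dosing. Readout: reporter mRNA, RT-PCR, 6-FAM primer extension, HpaI digest, capillary electrophoresis. Positive direction vs DMSO.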

[16] = molecular target: X-box-binding protein 1 (Homo sapiens) (UniProt P17861); experiment: ATG_Xbp1_CIS: Attagene CIS-FACTORIAL HepG2 Assay for human X-box Binding Protein 1 (XBP1) (AID 2282972); conditions: HepG2 XBP1 cis-element reporter, Attagene multiplex; actives raise or lower the signal
Chain of X-box-binding protein 1 (Homo sapiens) (P17861 whole entry, looked up): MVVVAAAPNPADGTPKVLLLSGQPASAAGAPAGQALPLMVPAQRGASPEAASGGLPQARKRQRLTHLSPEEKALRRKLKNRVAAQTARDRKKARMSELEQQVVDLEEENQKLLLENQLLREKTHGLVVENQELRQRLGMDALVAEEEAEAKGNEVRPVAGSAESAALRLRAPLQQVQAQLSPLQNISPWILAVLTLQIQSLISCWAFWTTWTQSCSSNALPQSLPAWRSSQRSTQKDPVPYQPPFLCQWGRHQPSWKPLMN
Procedure, shortened: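 HepG2, transient MRTU transfection (cis-promoter driven), 24 h compound exposure. Total RNA → oligo(dT) RT → PCR → 6-FAM labeling → HpaI cut → CE. Bidirectional fit vs DMSO.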

[17] = ATG_M_19_TRANS: Attagene TRANS-FACTORIAL HepG2 Assay for M19 Transcription Factor (Internal Marker) (AID 2282974; active = hit-call score of the fitted dose curve at least 0.9, where 1 is the maximum); conditions: HepG2 Attagene TRANS-FACTORIAL M19 internal marker reporter
Procedure, shortened: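 Multiplexed TRANS format: HepG2 liver cells bearing transient GAL4-UAS reporter units, chemical treatment 24 h, reporter transcripts quantified by RT-PCR plus capillary electrophoresis. DMSO defines baseline.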

[18] = molecular target: Androgen receptor (Homo sapiens) (UniProt P10275); experiment: ATG_AR_TRANS: Attagene TRANS-FACTORIAL HepG2 Assay for human Androgen Receptor (AR) (AID 2282973; active = hit-call score of the fitted dose curve at least 0.9, where 1 is the maximum); conditions: HepG2 Attagene TRANS-FACTORIAL AR reporter transcription
Chain of Androgen receptor (Homo sapiens) (P10275 whole entry, looked up, the tested form may be a part): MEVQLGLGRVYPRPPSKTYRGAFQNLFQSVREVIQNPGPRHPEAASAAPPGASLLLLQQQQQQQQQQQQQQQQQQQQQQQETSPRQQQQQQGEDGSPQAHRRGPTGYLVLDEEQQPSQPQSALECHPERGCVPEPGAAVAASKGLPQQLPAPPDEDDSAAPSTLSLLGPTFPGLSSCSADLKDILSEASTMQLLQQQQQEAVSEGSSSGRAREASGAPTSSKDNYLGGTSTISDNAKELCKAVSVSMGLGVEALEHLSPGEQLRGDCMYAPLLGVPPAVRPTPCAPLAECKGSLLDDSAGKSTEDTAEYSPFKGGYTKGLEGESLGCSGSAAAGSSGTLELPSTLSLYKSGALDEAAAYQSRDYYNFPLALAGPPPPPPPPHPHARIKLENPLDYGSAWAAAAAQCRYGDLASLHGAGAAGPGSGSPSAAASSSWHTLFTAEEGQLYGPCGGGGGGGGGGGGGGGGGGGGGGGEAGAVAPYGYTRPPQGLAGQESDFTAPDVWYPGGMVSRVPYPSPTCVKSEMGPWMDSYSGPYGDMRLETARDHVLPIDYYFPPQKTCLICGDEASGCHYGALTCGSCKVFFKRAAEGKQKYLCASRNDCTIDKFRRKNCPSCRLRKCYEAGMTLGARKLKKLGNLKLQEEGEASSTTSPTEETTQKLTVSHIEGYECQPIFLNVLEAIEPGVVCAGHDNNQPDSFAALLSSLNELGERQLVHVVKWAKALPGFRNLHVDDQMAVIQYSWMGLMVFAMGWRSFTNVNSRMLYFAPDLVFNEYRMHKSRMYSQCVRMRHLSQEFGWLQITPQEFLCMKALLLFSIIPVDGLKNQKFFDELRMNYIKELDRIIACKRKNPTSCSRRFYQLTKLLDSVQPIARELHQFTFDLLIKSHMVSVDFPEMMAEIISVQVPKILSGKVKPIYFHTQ
Procedure, shortened: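 Steps: transfect HepG2 with multiple GAL4-UAS reporter transcription units (TRANS format, exogenous NR-Gal4 protein); dose 24 h; isolate RNA, reverse-transcribe, PCR-amplify, FAM-label, HpaI-digest; resolve by capillary electrophoresis. Positive direction vs DMSO.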

[19] = molecular target: Paired box protein Pax-6 (Homo sapiens) (UniProt P26367); experiment: ATG_Pax6_CIS: Attagene CIS-FACTORIAL HepG2 Assay for human Paired Box 6 (PAX6) (AID 2282956); conditions: HepG2 CIS-FACTORIAL PAX6 reporter transcription, RNA readout; actives raise or lower the signal
Chain of Paired box protein Pax-6 (Homo sapiens) (P26367 whole entry, looked up): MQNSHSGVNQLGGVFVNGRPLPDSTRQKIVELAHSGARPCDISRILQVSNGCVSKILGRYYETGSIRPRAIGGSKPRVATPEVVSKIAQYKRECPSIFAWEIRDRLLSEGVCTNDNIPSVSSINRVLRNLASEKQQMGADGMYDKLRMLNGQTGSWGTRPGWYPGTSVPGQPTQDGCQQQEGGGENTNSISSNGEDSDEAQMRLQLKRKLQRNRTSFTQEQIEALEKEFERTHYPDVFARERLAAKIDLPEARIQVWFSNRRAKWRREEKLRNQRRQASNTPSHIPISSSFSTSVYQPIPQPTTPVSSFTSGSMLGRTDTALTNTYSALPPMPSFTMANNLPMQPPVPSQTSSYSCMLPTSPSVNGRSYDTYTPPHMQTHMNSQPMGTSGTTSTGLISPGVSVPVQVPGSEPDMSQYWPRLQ
Procedure, shortened: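 Transient MRTU transfection of HepG2 → compound exposure 24 h → TriZol RNA, oligo(dT) RT → PCR, 6-FAM primer extension, HpaI cut → capillary electrophoresis; activity fitted both directions against DMSO.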

Measured: AC50

CCCC(=NOCC)C1=C(O)CC(CC(C)SCC)CC1=O (stereo unspecified)
active: [2] 29.5 µM
not listed: [18] | [19]
inactive: all other assays above

Clc1cccc(C(Cl)(Cl)Cl)n1
active: [2] 48.7 µM
not listed: [1] | [3] | [13] | [14] | [19]
inactive: all other assays above

Cc1ccc(N=CN(C)C=Nc2ccc(C)cc2C)c(C)c1
not listed: [3] | [15] | [17] | [18] | [19]
inactive: all other assays above

CCOP(=O)(OCC)Oc1nc(Cl)c(Cl)cc1Cl
active: [2] 45.7 µM | [3] 29.9 µM | [7] 15.6 µM | [13] 39.2 µM | [15] 50 µM
not listed: [14] | [19]
inactive: all other assays above

O=c1n(Cl)c(=O)n(Cl)c(=O)n1Cl
active: [2] 50 µM
not listed: [18] | [19]
inactive: all other assays above

CC1(C)CCC(=Cc2ccc(Cl)cc2)C1(O)Cn1cncn1 (stereo unspecified)
active: [2] 3.16 µM | [3] 29.7 µM | [7] 15 µM | [13] 8.04 µM
not listed: [18] | [19]
inactive: all other assays above

COCC(C)N(C(=O)CCl)c1c(C)csc1C (stereo unspecified)
active: [2] 1.06 µM | [7] 5.88 µM | [13] 1.84 µM
not listed: [1] | [14] | [17] | [18]
inactive: all other assays above
